The text below walks through data of PubChem BioAssay (NCATS).

Where “and” joins values, the source holds several entries; their conditions need not be identical. Identical values can stand only once. Records with an inconclusive call do not appear. Calls of active or inactive are those of the source. Unless noted, calls follow the shape of the dose curve; as a rule, active = well fitted curve in the direction sought with a large enough effect; inconclusive = small, poorly fitted or top-dose-only effect, or another doubt; inactive = no such curve, though single readings can be large; an effect the other way counts as inactive or inconclusive.

Test [1] is described as follows: qHTS Assay for Lipid Storage Modulators (AID 1519; calls by dose curve; as to activity change, negative = inhibition: % is scaled to controls: 0 for no effect and ±100 for the full control effect). Conditions: Drosophila S3 cells, BODIPY lipid droplet/cell ratio, laser cytometry, cells loaded with oleic acid. Put shortly:
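Cells seeded at 5,000 per well were treated with compounds over a concentration series and loaded with oleic acid (400 uM, as added). Lipid droplet fluorescence (488 nm excitation, 500-530 nm channel) was read by laser-scanning cytometry and normalized to 20 uM Triacsin C.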
On the technique in general: Quantitative high-throughput screening tests each substance at several concentrations.

In test [2] the target is Alpha-galactosidase A (Homo sapiens) (UniProt P06280). In words: Counterscreen for Glucocerebrosidase Inhibitors: qHTS Assay for Human alpha-Galactosidase at pH 4.5 (AID 992). Also: 0% is about no effect. An outline of the steps: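 Read-out is 4-methylumbelliferone fluorescence (365 nm excitation, 440 nm emission) after a pH 10 NaOH/glycine stop. Reactions held 2 nM enzyme and 80 uM substrate at pH 4.5 for 20 min at room temperature.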
Alpha-galactosidase A (Homo sapiens), sequence (P06280 whole entry, looked up): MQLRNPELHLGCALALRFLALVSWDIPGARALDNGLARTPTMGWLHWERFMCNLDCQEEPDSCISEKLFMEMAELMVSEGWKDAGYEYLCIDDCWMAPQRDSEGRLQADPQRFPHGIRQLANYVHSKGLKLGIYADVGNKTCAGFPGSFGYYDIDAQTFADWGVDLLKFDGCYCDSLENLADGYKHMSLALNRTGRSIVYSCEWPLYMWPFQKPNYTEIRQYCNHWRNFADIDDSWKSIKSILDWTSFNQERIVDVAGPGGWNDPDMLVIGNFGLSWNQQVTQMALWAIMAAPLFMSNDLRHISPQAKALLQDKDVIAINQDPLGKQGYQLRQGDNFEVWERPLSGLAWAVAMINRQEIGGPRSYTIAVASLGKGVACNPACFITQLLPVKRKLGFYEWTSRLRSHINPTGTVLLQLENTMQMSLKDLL

Test [3] concerns the target alpha-glucosidase (Oryza sativa, rice) (UniProt Q653V4). Kind of test: Counterscreen for Glucocerebrosidase Inhibitors: qHTS Assay for Rice alpha-Glucosidase at pH 5.0 (AID 997).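 Also: 0% = full activity with enzyme and -100% = basal without enzyme.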 Put shortly: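 Rice alpha-glucosidase (4 nM final) with 400 uM 4-methylumbelliferyl-alpha-D-glucopyranoside in citrate buffer pH 5.0, 20 min at room temperature, stopped at pH 10; fluorescence 365/440 nm, compounds 0.7 nM–77 uM, AC50 from Hill fits.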
For orientation: The purpose of a counterscreen is to sort out artefacts and off-target activity.

The nature of test [4]: Validation of Assay for Modulators of Lamin A Splicing (AID 1459; active = well fitted curve in the direction sought with a large enough effect in the signal ratio; the % refers to the signal ratio;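 also: cells exposed to compound for two days before reading; 0% is about no effect; ratio rise marks activators and ratio drop marks inhibitors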). Put shortly:
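Splicing correction is reported by an EGFP-containing lamin A minigene in stably transfected S3 HeLa cells, while DsRed2 controls for viability and nonspecific signal. Cells are exposed to compounds for 48 hrs before the GFP over RFP ratio is taken.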

Test [5] has as its target DNA repair nuclease/redox regulator APEX1 (Homo sapiens) (UniProt P27695). In words: qHTS Validation Assay for Inhibitors of the Human Apurinic/apyrimidinic Endonuclease 1 (APE1) (AID 1705; also: potency is read from the fitted curve at half-maximal effect;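 as to activity change, negative = inhibition: TAMRA fluorescence gain over two minutes as APE1 cuts a quenched THF abasic duplex; % is scaled to controls: 0 for no effect and ±100 for the full control effect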). An outline of the steps:
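Endonuclease activity of human APE1 is followed as dequenching when the enzyme incises a tetrahydrofuran abasic site in a short duplex labelled 5'-TAMRA/3'-BHQ-2 (50 nM final), after 15 min enzyme–compound preincubation at room temperature.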

The nature of test [6]: Counterscreen for APE1 Inhibitors: Fluorescent Dye Displacement Validation Assay (AID 1707). Also: potency is read from the fitted curve at half-maximal effect.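 As to activity change, negative = inhibition: plate controls were ThO with dsDNA and no compound for no effect and ThO without dsDNA for full effect.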 Put shortly: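 ThO 250 nM + dsDNA 50 nM (THF abasic site, 5'-TAMRA), Tris-HCl pH7.5/50mM NaCl/2 mM MgCl2/0.01% Tween-20; compounds pin-transferred; ex 480/em 540 nm endpoint. Neutral = no compound; no-DNA ThO wells = negative control.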
Test [7] in a line: Cell Viability - LYMP2-025 (AID 976).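 Also: plate controls were DMSO only for no effect and tetraoctylammonium bromide control for full effect.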 Put shortly: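 Human lymphoblastoid LYMP2-025 cells, 2500/well, exposed 24 h at 37 C in complete medium in 1536-well qHTS. Viability as cellular ATP by CellTiter-Glo luminescence; AC50 from Hill fits of concentration-response data.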
A short description of test [8]: Cell Viability - LYMP2-006 (AID 978). Also: % is scaled to controls: 0 for no effect and ±100 for the full control effect; nearly all actives have a fitted effect of over 60% in size. Put shortly: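 Concentration-dependent loss of intracellular ATP in a human lymphoblastoid line after 24 hr treatment at 37 C was measured by CellTiter-Glo luminescence, with AC50 values obtained from standard Hill-equation modelling.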
Test [9] in a line: Cell Viability - LYMP2-007 (AID 979).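 Also: cells exposed to compound for 24 h before reading; 0% = DMSO only and the negative end = 92 µM tetraoctylammonium bromide; nearly all actives have a fitted effect of over 60% in size.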 Put shortly:
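Human lymphoblastoid LYMP2-007 cells (2500/well) preincubated 5 h at 37 C, then treated 24 h at 37 C in complete medium. Viability by CellTiter-Glo ATP luminescence after 30 min at room temperature; AC50 from Hill fits.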

Test [10] in a line: Cell Viability - LYMP2-008 (AID 980). Also: % is scaled to controls: 0 for no effect and ±100 for the full control effect; nearly all actives have a fitted effect of over 60% in size. Put shortly:
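LYMP2-008 lymphoblastoid cells (2500/well) plated 5 h, then treated 24 h at 37 C in complete medium. Viability read as intracellular ATP by CellTiter-Glo luminescence after 30 min at room temperature; AC50 from Hill fits.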

The nature of test [11]: Cell Viability - LYMP2-010 (AID 981). Also: % is scaled to controls: 0 for no effect and ±100 for the full control effect; nearly all actives have a fitted effect of over 55% in size. Put shortly: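 Human lymphoblastoid LYMP2-010 cells (2500/well) treated 24 h at 37 C in complete medium; viability read as intracellular ATP by CellTiter-Glo luminescence. AC50 from Hill fits of concentration-response data; tetraoctylammonium bromide positive control.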
Test [12] can be described thus: Cell Viability - LYMP2-012 (AID 982).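 Also: cellular ATP by luciferase luminescence where a drop means cytotoxicity; cells exposed to compound for one day before reading; 0% = DMSO only and full loss = 92 µM tetraoctylammonium bromide; nearly all actives have a fitted effect of over 55% in size.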
A short description of test [13]: Cell Viability - LYMP2-014 (AID 983).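 Also: plate controls were DMSO only for no effect and 92 µM tetraoctylammonium bromide for full effect; nearly all actives have a fitted effect of over 50% in size.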 Put shortly:
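LYMP2-014 human lymphoblastoid cells, 2500/well, treated 24 h at 37 C in complete medium; viability by CellTiter-Glo ATP luminescence after 30 min at room temperature. AC50 from Hill fits of qHTS concentration-response; tetraoctylammonium bromide positive control.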

The nature of test [14]: Cell Viability - LYMP2-016 (AID 984). Also: % is scaled to controls: 0 for no effect and ±100 for the full control effect; nearly all actives have a fitted effect of over 55% in size. An outline of the steps: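 Acute toxicity in a Coriell human lymphoblastoid line is scored as loss of intracellular ATP over 24 h of treatment in complete medium. CellTiter-Glo signal is fitted across concentrations with the Hill equation to give AC50.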
A short description of test [15]: Cell Viability - LYMP2-018 (AID 985).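 Also: compound exposure lasted 24 hr at 37 °C; plate controls were DMSO only for no effect and tetraoctylammonium bromide at 92 µM for full effect; nearly all actives have a fitted effect of over 50% in size.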 Put shortly:
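Human lymphoblastoid LYMP2-018 cells, 2500/well, settled 5 hr at 37 C then exposed to compound 24 hr at 37 C; intracellular ATP measured by CellTiter-Glo luminescence. AC50 from Hill-equation concentration-response fits.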

Test [16] in a line: Cell Viability - LYMP2-020 (AID 986).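 Also: plate controls were DMSO only for no effect and tetraoctylammonium bromide at 92 µM for full effect; nearly all actives have a fitted effect of over 55% in size.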 An outline of the steps:
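Human lymphoblastoid LYMP2-020 cells (2500/well) preincubated 5 h at 37 C, then treated 24 h at 37 C. Viability measured as intracellular ATP by CellTiter-Glo luminescence after 30 min at room temperature; AC50 from Hill fits.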

Test [17] is described as follows: Cell Viability - LYMP2-022 (AID 987). An outline of the steps:
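LYMP2-022 lymphoblastoid cells (2500/well, complete medium) were treated with compounds for 24 hours at 37 C; intracellular ATP was then read by CellTiter-Glo luminescence after 30 min at room temperature. AC50 values were derived from Hill-equation fits.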

A short description of test [18]: Cell Viability - LYMP2-024 (AID 988).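 Also: plate controls were DMSO only for no effect and 92 µM tetraoctylammonium bromide for full effect; nearly all actives have a fitted effect of over 60% in size.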 Put shortly: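 Human lymphoblastoid LYMP2-024 cells (2500/well) rested 5 hr, then treated with compound for 24 hr at 37 C in complete medium. Viability was measured as intracellular ATP by CellTiter-Glo luminescence. AC50 values came from Hill-equation fits.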
Test [19] can be described thus: Cell Viability - LYMP1-002 - Assay at 24 hr (AID 993). Also: % is scaled to controls: 0 for no effect and ±100 for the full control effect. An outline of the steps:
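Human lymphoblastoid LYMP1-002 cells (2500/well) treated 24 h at 37 °C; viability as intracellular ATP by CellTiter-Glo luminescence. Tetraoctylammonium bromide as positive control; AC50 from Hill-equation fits of qHTS concentration-response.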

Test [20] can be described thus: Cell Viability - LYMP1-002 - Assay at 40 hr (AID 994). Put shortly: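 LYMP1-002 human lymphoblastoid cells (2500/well, complete medium) were treated with compounds for 40 hr at 37 C. Intracellular ATP was measured by CellTiter-Glo luminescence, and AC50 values came from Hill-equation fits of concentration-response data; tetraoctylammonium bromide was the positive control.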

[21] abbreviates: measured here: cell count channel max response.
The mark [22] stands for this setting: measured here: lipid channel max response.

DNA repair nuclease/redox regulator APEX1 (Homo sapiens), sequence (P27695 whole entry, looked up): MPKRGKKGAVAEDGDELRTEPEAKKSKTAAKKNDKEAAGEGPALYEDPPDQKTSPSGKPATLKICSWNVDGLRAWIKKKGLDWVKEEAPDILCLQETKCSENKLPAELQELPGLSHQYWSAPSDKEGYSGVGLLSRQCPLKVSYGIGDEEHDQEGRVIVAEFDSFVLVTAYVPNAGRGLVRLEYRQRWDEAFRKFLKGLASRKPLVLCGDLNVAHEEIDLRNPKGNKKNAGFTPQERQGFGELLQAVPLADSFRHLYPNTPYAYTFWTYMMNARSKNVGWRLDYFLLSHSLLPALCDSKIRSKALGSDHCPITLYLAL

Consider `COc1ccccc1OCCNCC(O)COc1cccc2[nH]c3ccccc3c12` (centres undefined), for which the activity change, negative = inhibition in test [1] (at 57.5 µM (top of the series)) was 6.43% (inactive). In addition, the max response in test [1] (setting [21]) was found to be 5.72%; in test [1] (setting [22]), 13%.
As to `CCOC(=O)C(C)(C)Oc1ccc(Cl)cc1`, the result in test [2], in test [3] and in test [4] was inactive. For the same compound, the Potency entry in test [5] and in test [6] was “inactive” throughout.
On to `COc1cc2nc(N(C)CCCNC(=O)C3CCCO3)nc(N)c2cc1OC` (centres undefined), for which, in test [1] (at 57.5 µM (top of the series)), the activity change, negative = inhibition is 3.93% (inactive). In addition, the values for the max response in [1] (setting [21]) and in [1] (setting [22]) were 5.38% and 20.8%, respectively.
On to `NCCCCCC(=O)O`, for which the call in test [2] and in test [3] was inactive. Further, the activity change, negative = inhibition in test [1] (at 25.7 µM (top of the series)) was -1.59% (inactive); in test [1] (at 57.5 µM (top of the series)), 7.83% (inactive) and -0.624% (inactive). Moreover, the max response in test [1] (setting [21]) is -1.8% and 21.2% and -62.4%; in test [1] (setting [22]), -4.61% and 34.1% and -65.3%. Further, the Potency entry in [5] and in [6] was “inactive” throughout.
For `CN1CCN(C2=Nc3cc(Cl)ccc3Nc3ccccc32)CC1`, the compound was called inactive in test [2], in test [3] and in [4]. Besides, the Potency entry in [5] and in test [6] was “inactive” each time.
With `CCOC(=O)c1ncn2c1CN(C)C(=O)c1cc(F)ccc1-2`, the call in [2] and in test [3] was inactive. For the same compound, in test [1] (at 57.5 µM (top of the series)), the activity change, negative = inhibition is -0.292% (inactive). Moreover, the max response in test [1] (setting [21]) came to 20.1%; in test [1] (setting [22]) it was 21.2%. For the same compound, the Potency result in test [5] and in test [6] was “inactive” each time.
As to `CN(C)CCC=C1c2ccccc2C=Cc2ccccc21`, the result in test [2] and in test [3] was inactive. In addition, the figures for the activity change, negative = inhibition in test [1] (at 25.7 µM (top of the series)) and in test [1] (at 57.5 µM (top of the series)) were -1.76% (inactive) and 0.751% (inactive), respectively. In addition, the max response is -6.8% and 1.02% in test [1] (setting [21]); -7.37% and 4.03% in [1] (setting [22]). Also, the Potency in test [5] was 4.47 µM (active).
For the compound `CC(C)NCC(O)COc1ccc(CCOCC2CC2)cc1` (centres undefined), in test [1] (at 57.5 µM (top of the series)), the activity change, negative = inhibition is -2.88% (inactive). Besides, the max response in test [1] (setting [21]) was -16.9%; in test [1] (setting [22]), -20.2%. Besides, the Potency entry in [5] and in test [6] was “inactive” each time.
On to `NS(=O)(=O)c1cc2c(cc1Cl)NCNS2(=O)=O`, for which the result in test [7], in test [8], in test [9], in test [10], in test [11] and in test [12] was inactive. Moreover, the compound was called inactive in [13], in test [14], in test [15], in test [16], in test [17] and in [18]. Further, the compound was classed as inactive in test [2], in test [19] and in test [3]. The Potency entry in [20] and in test [6] was “inactive” each time. For the same compound, the activity change, negative = inhibition in test [1] (at 25.7 µM (top of the series)) was 0.69% (inactive); in test [1] (at 57.5 µM (top of the series)), 7.4% (inactive). The max response in test [1] (setting [21]) is -3.42% and 12.6%; in test [1] (setting [22]), -4.41% and 24.1%.
For the compound `Nc1nc2c(ncn2COC(CO)CO)c(=O)[nH]1`, the compound was called inactive in [2] and in [3]. Further, the activity change, negative = inhibition in test [1] (at 25.7 µM (top of the series)) was -0.899% (inactive); in [1] (at 57.5 µM (top of the series)), -0.373% (inactive). Moreover, the max response was 0.439% and 44.9% in test [1] (setting [21]); 0.456% and 46.2% in test [1] (setting [22]). In addition, the Potency result in [5] was “inactive”.
In the case of `Cc1ccc(C(=O)Nc2ccc(S(=O)(=O)O)c3cc(S(=O)(=O)O)cc(S(=O)(=O)O)c23)cc1NC(=O)c1cccc(NC(=O)Nc2cccc(C(=O)Nc3cc(C(=O)Nc4ccc(S(=O)(=O)O)c5cc(S(=O)(=O)O)cc(S(=O)(=O)O)c45)ccc3C)c2)c1`, the compound was called inactive in test [2] and in test [3]. Besides, in test [1] (at 57.5 µM (top of the series)), the activity change, negative = inhibition is 2.55% (inactive) and 9.29% (inactive). For the same compound, the max response in [1] (setting [21]) is -19.7% and 7.39%; in test [1] (setting [22]) it was -18.9% and 17.7%. In addition, the Potency was 8.91 µM (active) in [5] and 4.47 µM (active) in test [6].
`CCC1(c2ccccc2)C(=O)NCNC1=O`: the outcome in test [7], in test [8], in test [9], in [10], in [11] and in test [12] was inactive. Besides, the call in [13], in test [14], in test [15], in [16], in test [17] and in test [18] was inactive. Further, the call in test [2], in test [19] and in test [3] was inactive. The Potency entry in test [20] and in [6] was “inactive” throughout. The activity change, negative = inhibition in test [1] (at 25.7 µM (top of the series)) is -1.4% (inactive); in test [1] (at 57.5 µM (top of the series)), 0.988% (inactive) and 9.51% (inactive). In addition, the max response is 4.93% and -20.9% and 16.1% in [1] (setting [21]); 2.59% and -19% and 28.8% in test [1] (setting [22]).
